The record followed here is PubChem BioAssay (NCI).

Test systems include NCI-H23 lung; NCI-H226 lung; NCI-H322M lung; HOP-62 NSCLC; NCI-H460 lung; HOP-92 NSCLC; NCI-H522 lung; A549/ATCC NSCLC; 786-0 renal; COLO 205 colon.
What all share (test): NCI-60 one-dose screen, 48 h (100 = growth as untreated, 0 = no growth, -100 = all killed)
What all share (conditions): 10 µM unless noted

Each structure is given as a SMILES string. About 83,000 compounds went through this panel and 20% of them were active in at least one assay; those are over-represented in the sample as a whole.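 Cells were grown in 96-well plates and exposed to the test compound at a single concentration for 48 hours; results are reported as percent growth, with values below 10 considered active.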 Values without a mark were called inactive. Active and inactive are the calls of the source.

As to `COc1ccc2[nH]c(=O)c(/C=C/C(=O)/C=C/c3ccc(O)c(OC)c3)cc2c1`, the growth with NCI-H23 lung is 5.43% (active); in the experiment with NCI-H226 lung, 36.8%; in the experiment with NCI-H322M lung it was 78.8%; in the experiment with HOP-62 NSCLC, 85%; with NCI-H460 lung, 20.1%; in the experiment on HOP-92 NSCLC it was 98.3%. Moreover, the growth is 29% with NCI-H522 lung, 22.6% in the experiment on A549/ATCC NSCLC, -42.7% (active) in the experiment with 786-0 renal and 29.6% in the experiment on COLO 205 colon.
Regarding `CN(CCC#N)C(=O)Nc1ccccc1`, the growth with NCI-H23 lung was 101%; in the experiment on NCI-H226 lung, 106%; with NCI-H322M lung, 107%; in the experiment with HOP-62 NSCLC it was 98.8%; with NCI-H460 lung, 112%; with HOP-92 NSCLC, 114%. In addition, the growth in the experiment with NCI-H522 lung was 79.8%; in the experiment with A549/ATCC NSCLC it was 101%; in the experiment with 786-0 renal, 101%; with COLO 205 colon it was 112%.
Take `C#Cc1ccccc1NC(=O)c1sc2nc3c(cc2c1N)CCCCCC3`: the growth in the experiment on NCI-H23 lung is 53.5%; in the experiment with NCI-H226 lung it was 83.4%; in the experiment on NCI-H322M lung, 82.7%; in the experiment on HOP-62 NSCLC, 76.8%; in the experiment on NCI-H460 lung, 33.4%; with HOP-92 NSCLC it was 67.6%. The growth was 72.1% in the experiment on NCI-H522 lung, 51.4% with A549/ATCC NSCLC, 17% in the experiment with 786-0 renal and 47.4% in the experiment on COLO 205 colon.
In the case of `COc1cc(NC(=O)Nc2cnc(Nc3ccc(N4CCOCC4)cc3)nc2Oc2ccc(C(F)(F)F)cc2)cc(OC)c1`, the growth in the experiment with NCI-H23 lung is 105%; in the experiment on NCI-H226 lung, 97.7%; with NCI-H322M lung it was 106%; with HOP-62 NSCLC, 95.5%; in the experiment on NCI-H460 lung, 105%; with HOP-92 NSCLC, 99%. Also, the growth was 95.9% in the experiment on NCI-H522 lung, 103% with A549/ATCC NSCLC, 109% with 786-0 renal and 127% in the experiment with COLO 205 colon.
As for `Cc1c(Cl)cccc1NC(=O)c1sc2nc3c(cc2c1N)CCCCCC3`, the growth in the experiment on NCI-H23 lung is 42.7%; in the experiment with NCI-H226 lung, 52.2%; in the experiment with NCI-H322M lung it was 45.6%; in the experiment on HOP-62 NSCLC, 30.6%; in the experiment on NCI-H460 lung, 8.77% (active); in the experiment with HOP-92 NSCLC it was 29.3%. Also, the growth in the experiment on NCI-H522 lung was -27.7% (active); in the experiment with A549/ATCC NSCLC, 19.1%; in the experiment with 786-0 renal, 23.3%; in the experiment on COLO 205 colon, -12% (active).
For the molecule `COCCOCCOCc1n(Cc2ccc3ccccc3c2)c2ccccc2[n+]1Cc1ccc2ccccc2c1`, the growth is 5.56% (active) in the experiment on NCI-H23 lung; 17.2% in the experiment with NCI-H226 lung; 40.5% in the experiment with NCI-H322M lung; 17.2% in the experiment on HOP-62 NSCLC; 10.3% with NCI-H460 lung; -32.1% (active) in the experiment with HOP-92 NSCLC. The growth in the experiment on NCI-H522 lung is -16.6% (active); in the experiment on A549/ATCC NSCLC, 33.1%; with 786-0 renal, 23.6%; in the experiment with COLO 205 colon it was -60.7% (active).
Consider `CC(/C=C/c1ccccc1)=N/NC(=O)c1ccncc1`, for which the growth is 98.2% in the experiment with NCI-H23 lung; 104% in the experiment with NCI-H226 lung; 99.7% in the experiment with NCI-H322M lung; 103% with HOP-62 NSCLC; 102% in the experiment with NCI-H460 lung; 77.8% with HOP-92 NSCLC. The growth in the experiment on NCI-H522 lung is 92.9%; with A549/ATCC NSCLC it was 93.4%; with 786-0 renal, 103%; in the experiment with COLO 205 colon it was 119%.
Turning to `O=C(Nc1ccc2ncnc(Nc3ccc(F)c(Cl)c3)c2c1)c1ccccc1`, the growth in the experiment with NCI-H23 lung is 74.6%; in the experiment with NCI-H226 lung, 72.2%; in the experiment on NCI-H322M lung, 27.2%; with HOP-62 NSCLC, 72.3%; in the experiment on NCI-H460 lung it was 30.4%; with HOP-92 NSCLC, 97.2%. Moreover, the growth in the experiment on NCI-H522 lung was 55.6%; in the experiment on A549/ATCC NSCLC, 50.4%; in the experiment on 786-0 renal it was 47.7%; in the experiment on COLO 205 colon, 97.3%.
Turning to `C#C[C@@]1(O)[C@@H](CO)O[C@@H](n2cc(I)c3c(N)ncnc32)[C@@H]1O`, the growth is -14.5% (active) in the experiment on NCI-H23 lung; 52.2% in the experiment on NCI-H226 lung; 20% in the experiment on NCI-H322M lung; -3.39% (active) in the experiment with HOP-62 NSCLC; -25.4% (active) in the experiment on NCI-H460 lung; -23.8% (active) in the experiment with HOP-92 NSCLC. Moreover, the growth in the experiment with NCI-H522 lung was -49.6% (active); in the experiment with A549/ATCC NSCLC it was -56.5% (active); with 786-0 renal, -24.3% (active); in the experiment with COLO 205 colon it was -50.2% (active).
For `Nc1ccc(C2=NN(C(=O)c3cc(-c4ccc(Cl)cc4)nc4ccccc34)C(c3ccc(Cl)cc3)C2)cc1` (stereo not given), the growth in the experiment with NCI-H23 lung is 50%; with NCI-H226 lung it was 60.1%; in the experiment on NCI-H322M lung it was 45.2%; with HOP-62 NSCLC it was 28.8%; with NCI-H460 lung, 17.2%; in the experiment on HOP-92 NSCLC, 60.3%. Besides, the growth was 15.4% with NCI-H522 lung, 43.8% with A549/ATCC NSCLC, 25.6% in the experiment on 786-0 renal and 22.6% in the experiment on COLO 205 colon.
For `O=C1CCc2ccccc2N1`, the growth was 99.4% in the experiment on NCI-H23 lung; 104% with NCI-H226 lung; 87.9% in the experiment with NCI-H322M lung; 102% with HOP-62 NSCLC; 110% in the experiment with NCI-H460 lung; 101% with HOP-92 NSCLC. The growth with NCI-H522 lung was 101%; in the experiment with A549/ATCC NSCLC it was 101%; in the experiment on 786-0 renal, 101%; in the experiment on COLO 205 colon it was 97.1%.
Consider `Cc1cccc(C)c1NCc1nnc(-c2ccco2)o1`, for which the growth was 89% in the experiment on NCI-H23 lung; 80.5% in the experiment with NCI-H226 lung; 91.1% in the experiment on NCI-H322M lung; 80.2% in the experiment with HOP-62 NSCLC; 97% in the experiment with NCI-H460 lung; 83.4% in the experiment with HOP-92 NSCLC. The growth in the experiment with NCI-H522 lung was 72.8%; in the experiment with A549/ATCC NSCLC, 86.8%; in the experiment on 786-0 renal, 105%; in the experiment on COLO 205 colon, 103%.
For the molecule `CCOC(=O)NC(Cc1ccccc1)c1ccccc1` (stereo not given), the growth is 98.4% with NCI-H23 lung; 98.8% in the experiment with NCI-H226 lung; 114% with NCI-H322M lung; 99.6% in the experiment with HOP-62 NSCLC; 111% in the experiment on NCI-H460 lung; 87.4% in the experiment on HOP-92 NSCLC. In addition, the growth was 87.1% in the experiment on NCI-H522 lung, 99.1% in the experiment on A549/ATCC NSCLC, 96.6% in the experiment on 786-0 renal and 105% in the experiment with COLO 205 colon.
